In the supplement of paper PMC10849652:
Targets with a hit are over-represented here; the source holds about 8,800 in all. About 0.5% of all pairs of compound and target were hits.

What was measured:
Test in all cases: log2 fold change, soluble protein after heating vs DMSO (PISA); higher = thermal stabilisation; K562 lysate, 10 uM; active = over 0.2 and 3.5 SD of the protein, either way, in both replicates (recomputed)
[1] = compound: CS(=O)(=O)CCNCc1ccc(-c2ccc3ncnc(Nc4ccc(OCc5cccc(F)c5)c(Cl)c4)c3c2)o1 [lapatinib]
Method in brief: (§1)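 The values are log-two fold changes in thermal stability compared with solvent controls and come from duplicates. They were obtained by TMTpro 16plex LC-MS/MS, with channel sums equalised, on the supernatant after 21,000xg for 90 min. That supernatant came from crude K562 extract at 1 mg/mL protein treated with 10 μM compound for 30 min, heated for 3 min across 48°C-58°C, pooled and brought to 0.5% NP-40 at 4°C.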

[2] = compound: CS(=O)(=O)N1CCN(Cc2cc3nc(-c4cccc5[nH]ncc45)nc(N4CCOCC4)c3s2)CC1 [pictilisib]
Method in brief: as §1

[3] = compound: C[C@@H](Oc1cc(-c2cnn(C3CCNCC3)c2)cnc1N)c1c(Cl)ccc(F)c1Cl [crizotinib]
Method in brief: as §1

[4] = compound: C[C@H](C1=CC=C(C=C1)C(=O)NC2=C3C=CNC3=NC=C2)N
Method in brief: as §1

[5] = compound: C[C@H](Nc1ncnc2nc[nH]c12)c1cc2cccc(Cl)c2c(=O)n1-c1ccccc1 [duvelisib]
Method in brief: as §1

[6] = compound: Cc1cc(Nc2cc(CN3CCOCC3)c3nc(C)c(Cc4ccc(Cl)cc4F)n3n2)n[nH]1 [gandotinib]
Method in brief: as §1

[7] = compound: Cc1cc(Nc2cc(N3CCN(C)CC3)nc(Sc3ccc(NC(=O)C4CC4)cc3)n2)n[nH]1 [tozasertib]
Method in brief: as §1

[8] = compound: Cc1ccc(-n2nc(C(C)(C)C)cc2NC(=O)Nc2ccc(OCCN3CCOCC3)c3ccccc23)cc1 [doramapimod]
Method in brief: as §1

[9] = compound: Cc1ccc(NC(=O)c2ccc(CN3CC[C@H](N(C)C)C3)c(C(F)(F)F)c2)cc1Nc1nccc(-c2cncnc2)n1 [bafetinib]
Method in brief: as §1

[10] = compound: Cc1cccc(CC(=O)N2CCc3c2ccc(-c2cn(C)c4ncnc(N)c24)c3F)n1
Method in brief: as §1

[11] = compound: Cc1cn(-c2cc(NC(=O)c3ccc(C)c(Nc4nccc(-c5cccnc5)n4)c3)cc(C(F)(F)F)c2)cn1 [nilotinib]
Method in brief: as §1

[12] = compound: Cc1nc(Nc2n[nH]c3c2CN(C(=O)N[C@H](CN(C)C)c2ccccc2)C3(C)C)c2sccc2n1
Method in brief: as §1

[13] = compound: Cc1nc(Nc2ncc(C(=O)Nc3c(C)cccc3Cl)s2)cc(N2CCN(CCO)CC2)n1 [dasatinib]
Method in brief: as §1

[14] = compound: Cc1ncc(-c2ccnc(Nc3ccc(S(C)(=O)=O)cc3)n2)n1C(C)C
Method in brief: as §1

[15] = compound: Cn1cc(-c2ccc3c(c2)CCN3C(=O)Cc2cccc(C(F)(F)F)c2)c2c(N)ncnc21
Method in brief: as §1

[16] = compound: Cn1cc(CNCC2CCN(c3ncc(C(=O)NO)cn3)CC2)c2ccccc21 [quisinostat]
Method in brief: as §1

[17] = compound: Cn1cncc1[C@@](N)(c1ccc(Cl)cc1)c1ccc2c(c1)c(-c1cccc(Cl)c1)cc(=O)n2C [tipifarnib]
Method in brief: as §1

[18] = compound: NC(=O)Nc1cc(-c2cccc(F)c2)sc1C(=O)N[C@H]1CCCNC1
Method in brief: as §1

[19] = compound: NC(=O)c1cnc(N[C@@H]2CCCC[C@@H]2N)nc1Nc1cccc(-n2nccn2)c1
Method in brief: as §1

[20] = compound: NC1(c2ccc(-c3nc4ccn5c(=O)[nH]nc5c4cc3-c3ccccc3)cc2)CCC1
Method in brief: as §1

Measured: log2 fold change

CHORDC1 (UniProt Q9UHD1)
inactive: [1] -0.001 | [2] 0.009 | [3] 0.022 | [4] 0.18 | [5] 0.006 | [6] -0.011 | [7] 0.022 | [8] -0.028 | [9] 0.022 | [10] -0.031 | [11] 0.024 | [12] -0.003 | [13] 0.016 | [14] 0.034 | [15] 0.008 | [16] 0.018 | [17] 0.021 | [18] -0.015 | [19] 0 | [20] -0.005

DHRS13 (UniProt Q6UX07)
inactive: [1] 0.048 | [2] -0.052 | [3] -0.048 | [5] 0.185 | [8] 0.087 | [9] -0.113 | [11] 0.133 | [12] 0.385 | [13] 0.048 | [14] -0.142 | [15] 0.142 | [16] 0.078 | [17] -0.223 | [18] -0.011 | [19] -0.08 | [20] -0.121

CRLS1 (UniProt Q9UJA2)
Chain of UniProt Q9UJA2 (Q9UJA2 whole entry, looked up): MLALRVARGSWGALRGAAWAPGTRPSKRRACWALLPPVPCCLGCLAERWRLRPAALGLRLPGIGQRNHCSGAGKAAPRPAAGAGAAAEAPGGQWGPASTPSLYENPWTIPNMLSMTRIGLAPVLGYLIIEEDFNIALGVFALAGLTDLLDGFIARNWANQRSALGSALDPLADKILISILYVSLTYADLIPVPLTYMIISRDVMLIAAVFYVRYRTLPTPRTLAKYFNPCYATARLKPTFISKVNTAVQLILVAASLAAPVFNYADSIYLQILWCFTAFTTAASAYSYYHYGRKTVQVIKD
inactive: [1] -0.003 | [2] -0.107 | [3] -0.086 | [4] 0.084 | [6] -0.105 | [8] -0.062 | [9] -0.437 | [10] -0.176 | [11] 0.1 | [12] -0.096 | [14] -0.143 | [16] -0.122 | [17] -0.01 | [18] 0.066 | [19] -0.018 | [20] -0.067

CLP1 (UniProt Q92989)
inactive: [1] -0.003 | [3] -0.041 | [4] -0.12 | [5] -0.056 | [6] 0.008 | [7] 0.004 | [8] 0.032 | [9] 0.01 | [10] 0.047 | [11] -0.029 | [12] 0.039 | [13] -0.037 | [14] -0.039 | [15] 0.119 | [16] -0.065 | [17] -0.011 | [18] 0.029 | [19] -0.027 | [20] 0.026

CNOT4 isoform 9 (UniProt O95628)
active: [4] -1.01
inactive: [1] -0.006 | [2] -0.014 | [3] 0.077 | [5] -0.009 | [6] 0.298 | [7] 0.04 | [8] -0.184 | [9] -0.031 | [10] 0.271 | [13] -0.062 | [15] -0.052 | [16] 0.17 | [18] -0.058 | [19] 0.081 | [20] -0.024

CLUH, A0A494C0R8
active: [4] 0.557
inactive: [1] -0.052 | [3] -0.019 | [5] 0.154 | [6] -0.108 | [7] -0.025 | [8] -0.026 | [9] -0.091 | [10] -0.14 | [11] 0.026 | [12] 0.146 | [13] 0.028 | [14] -0.022 | [15] 0.015 | [16] -0.165 | [17] -0.033 | [18] 0.022 | [19] -0.045 | [20] 0.046

DERA (UniProt Q9Y315)
active: [4] 0.732
inactive: [1] -0.002 | [2] -0.028 | [3] -0.015 | [5] -0.004 | [6] -0.072 | [7] -0.028 | [8] -0.001 | [9] 0.012 | [10] -0.132 | [11] 0.037 | [12] -0.027 | [13] 0.057 | [14] 0.006 | [15] -0.017 | [16] -0.008 | [17] 0.08 | [18] -0.017 | [19] -0.021 | [20] 0

CYP4V2 (UniProt Q6ZWL3)
active: [2] -0.441
inactive: [1] 0.049 | [3] 0.12 | [5] 0.031 | [8] 0.027 | [9] 0.177 | [13] -0.041 | [15] 0.049 | [16] 0.103 | [18] -0.026 | [19] -0.101 | [20] -0.033

DDX4 (UniProt Q9NQI0)
Chain of UniProt Q9NQI0 (Q9NQI0 whole entry, looked up): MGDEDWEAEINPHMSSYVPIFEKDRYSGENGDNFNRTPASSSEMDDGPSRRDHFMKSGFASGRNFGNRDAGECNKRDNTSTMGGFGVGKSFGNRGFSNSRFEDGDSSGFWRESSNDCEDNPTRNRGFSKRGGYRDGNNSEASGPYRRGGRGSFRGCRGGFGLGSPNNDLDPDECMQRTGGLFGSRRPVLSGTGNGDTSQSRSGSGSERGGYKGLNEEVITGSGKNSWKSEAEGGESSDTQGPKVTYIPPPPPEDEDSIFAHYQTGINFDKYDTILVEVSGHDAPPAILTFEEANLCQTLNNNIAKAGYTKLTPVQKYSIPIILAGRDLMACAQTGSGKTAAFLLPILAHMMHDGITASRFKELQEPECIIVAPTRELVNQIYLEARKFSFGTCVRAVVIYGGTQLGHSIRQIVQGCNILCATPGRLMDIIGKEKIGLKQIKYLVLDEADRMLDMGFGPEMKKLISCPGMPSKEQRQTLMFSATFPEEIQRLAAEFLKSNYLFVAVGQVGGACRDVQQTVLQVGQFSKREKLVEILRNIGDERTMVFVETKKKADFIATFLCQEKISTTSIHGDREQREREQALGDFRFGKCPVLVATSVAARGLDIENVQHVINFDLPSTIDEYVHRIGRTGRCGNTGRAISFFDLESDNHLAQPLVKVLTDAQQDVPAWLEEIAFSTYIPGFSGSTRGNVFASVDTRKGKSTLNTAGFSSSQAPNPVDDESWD
active: [4] -0.481
inactive: [1] -0.045 | [2] 0.035 | [5] 0.02 | [6] 0.132 | [7] 0.078 | [9] -0.167 | [10] 0.174 | [11] -0.108 | [12] 0.043 | [13] 0.014 | [14] -0.085 | [15] 0.076 | [17] 0.028 | [19] 0.062 | [20] 0.059

CHMP4A (UniProt H0YIN6)
inactive: [1] -0.078 | [2] -0.071 | [3] -0.211 | [4] -0.091 | [5] 0 | [6] 0.451 | [8] -0.059 | [9] -0.098 | [10] 0.325 | [13] 0.294 | [15] -0.06 | [16] -0.502 | [18] 0.041 | [19] 0.066

CLIP1 isoform 2 (UniProt P30622)
Chain of UniProt P30622 (P30622 whole entry, looked up): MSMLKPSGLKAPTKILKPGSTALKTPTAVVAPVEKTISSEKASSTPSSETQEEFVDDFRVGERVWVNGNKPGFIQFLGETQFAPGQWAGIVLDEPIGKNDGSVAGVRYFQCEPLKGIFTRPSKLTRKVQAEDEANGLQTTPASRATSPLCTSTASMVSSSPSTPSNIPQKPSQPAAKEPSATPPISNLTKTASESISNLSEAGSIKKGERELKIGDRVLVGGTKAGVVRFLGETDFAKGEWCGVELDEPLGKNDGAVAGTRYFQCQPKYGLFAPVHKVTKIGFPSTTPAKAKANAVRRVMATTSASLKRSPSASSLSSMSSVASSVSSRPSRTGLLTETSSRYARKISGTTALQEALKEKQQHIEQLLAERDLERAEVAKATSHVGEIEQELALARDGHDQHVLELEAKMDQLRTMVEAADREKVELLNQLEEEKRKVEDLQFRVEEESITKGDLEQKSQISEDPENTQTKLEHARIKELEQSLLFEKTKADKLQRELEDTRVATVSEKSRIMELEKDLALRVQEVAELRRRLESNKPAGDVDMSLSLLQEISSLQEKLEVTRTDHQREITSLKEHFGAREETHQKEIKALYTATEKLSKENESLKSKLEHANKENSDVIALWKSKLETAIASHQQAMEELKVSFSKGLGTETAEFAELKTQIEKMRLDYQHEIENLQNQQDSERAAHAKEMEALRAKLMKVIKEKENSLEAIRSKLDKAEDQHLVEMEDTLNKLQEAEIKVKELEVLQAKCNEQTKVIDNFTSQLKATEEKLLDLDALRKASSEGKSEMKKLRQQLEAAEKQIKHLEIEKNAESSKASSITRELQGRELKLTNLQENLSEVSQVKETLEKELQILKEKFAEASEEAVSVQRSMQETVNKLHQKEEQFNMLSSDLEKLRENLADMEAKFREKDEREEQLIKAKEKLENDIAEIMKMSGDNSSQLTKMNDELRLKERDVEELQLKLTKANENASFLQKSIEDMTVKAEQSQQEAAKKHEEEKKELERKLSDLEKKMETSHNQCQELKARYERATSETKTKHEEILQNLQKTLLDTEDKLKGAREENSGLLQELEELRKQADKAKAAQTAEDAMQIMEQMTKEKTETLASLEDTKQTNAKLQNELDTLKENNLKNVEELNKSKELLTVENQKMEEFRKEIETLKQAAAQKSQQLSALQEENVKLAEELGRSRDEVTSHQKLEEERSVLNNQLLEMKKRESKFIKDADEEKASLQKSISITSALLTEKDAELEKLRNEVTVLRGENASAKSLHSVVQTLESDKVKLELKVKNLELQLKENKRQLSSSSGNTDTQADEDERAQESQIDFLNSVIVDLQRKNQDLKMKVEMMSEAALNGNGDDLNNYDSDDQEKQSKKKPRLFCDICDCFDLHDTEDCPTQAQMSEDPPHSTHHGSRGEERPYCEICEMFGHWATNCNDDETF
inactive: [1] 0.066 | [3] 0.018 | [4] -0.103 | [5] -0.053 | [6] 0.135 | [7] 0.047 | [8] 0 | [9] 0.031 | [10] 0 | [11] 0.055 | [12] -0.04 | [13] 0.049 | [14] -0.073 | [15] -0.01 | [16] -0.049 | [17] 0.015 | [18] -0.015 | [19] 0.029 | [20] -0.059

DDB2 (UniProt Q92466)
inactive: [1] -0.03 | [2] -0.025 | [3] -0.025 | [4] -0.01 | [5] 0.014 | [6] 0.046 | [7] -0.026 | [8] 0.05 | [9] 0.023 | [10] 0.008 | [11] -0.027 | [12] -0.024 | [13] -0.033 | [14] -0.044 | [15] 0.02 | [16] 0.028 | [17] 0.026 | [18] 0.021 | [19] 0.006 | [20] -0.003

DIAPH1 (UniProt H9KV28)
inactive: [1] 0.003 | [2] 0.087 | [3] -0.047 | [4] -0.039 | [6] 0.199 | [7] 0.049 | [8] 0.099 | [9] -0.171 | [10] 0.158 | [11] -0.027 | [12] -0.122 | [14] 0.053 | [16] -0.093 | [17] -0.051 | [18] -0.001 | [19] 0.05 | [20] 0.111

CPT1A (UniProt P50416)
Chain of UniProt P50416 (P50416 whole entry, looked up): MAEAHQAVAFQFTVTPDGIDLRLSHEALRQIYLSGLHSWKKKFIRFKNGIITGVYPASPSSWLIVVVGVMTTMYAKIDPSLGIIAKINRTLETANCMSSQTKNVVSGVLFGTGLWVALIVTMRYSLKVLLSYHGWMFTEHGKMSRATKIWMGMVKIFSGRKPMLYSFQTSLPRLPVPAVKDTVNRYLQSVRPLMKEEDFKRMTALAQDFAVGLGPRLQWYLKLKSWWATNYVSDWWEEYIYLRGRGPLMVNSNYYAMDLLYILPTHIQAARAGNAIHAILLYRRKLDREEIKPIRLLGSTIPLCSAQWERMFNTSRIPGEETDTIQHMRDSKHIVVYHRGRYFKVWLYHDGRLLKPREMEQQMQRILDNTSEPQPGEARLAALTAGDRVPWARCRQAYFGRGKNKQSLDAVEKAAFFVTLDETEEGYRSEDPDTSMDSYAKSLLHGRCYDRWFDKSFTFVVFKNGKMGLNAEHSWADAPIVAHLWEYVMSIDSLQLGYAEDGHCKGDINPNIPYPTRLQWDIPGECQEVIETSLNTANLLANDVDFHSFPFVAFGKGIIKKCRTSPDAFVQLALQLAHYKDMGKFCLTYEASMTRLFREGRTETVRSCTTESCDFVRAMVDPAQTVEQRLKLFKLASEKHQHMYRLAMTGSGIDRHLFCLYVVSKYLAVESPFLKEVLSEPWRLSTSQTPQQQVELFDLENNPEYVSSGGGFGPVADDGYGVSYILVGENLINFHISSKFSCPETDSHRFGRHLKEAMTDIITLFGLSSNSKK
active: [16] 0.308
inactive: [1] 0.013 | [2] 0.014 | [3] 0.114 | [4] 0.009 | [5] 0.021 | [6] 0.057 | [7] 0.037 | [8] 0.038 | [9] -0.056 | [10] -0.027 | [11] -0.012 | [12] 0.049 | [13] 0.015 | [14] -0.022 | [15] 0.008 | [17] 0.056 | [18] -0.09 | [19] -0.028 | [20] -0.038

CLPTM1L (UniProt Q96KA5)
Chain of UniProt Q96KA5 (Q96KA5 whole entry, looked up): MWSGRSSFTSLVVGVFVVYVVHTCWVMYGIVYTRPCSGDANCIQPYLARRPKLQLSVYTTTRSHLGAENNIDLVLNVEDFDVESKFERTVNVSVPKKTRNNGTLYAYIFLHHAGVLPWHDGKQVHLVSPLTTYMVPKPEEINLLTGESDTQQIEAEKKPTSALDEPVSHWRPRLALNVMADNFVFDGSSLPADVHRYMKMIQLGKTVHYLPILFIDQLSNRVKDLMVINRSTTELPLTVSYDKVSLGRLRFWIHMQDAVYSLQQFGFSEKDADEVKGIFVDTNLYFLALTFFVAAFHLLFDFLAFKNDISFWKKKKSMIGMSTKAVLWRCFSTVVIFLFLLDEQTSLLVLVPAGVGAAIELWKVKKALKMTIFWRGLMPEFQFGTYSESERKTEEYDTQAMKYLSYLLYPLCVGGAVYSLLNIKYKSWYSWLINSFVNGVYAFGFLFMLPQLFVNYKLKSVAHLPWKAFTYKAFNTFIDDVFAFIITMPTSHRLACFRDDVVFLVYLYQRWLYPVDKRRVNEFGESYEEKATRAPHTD
active: [6] -0.233
inactive: [1] -0.095 | [3] -0.021 | [4] -0.092 | [5] -0.049 | [7] 0.004 | [8] -0.098 | [9] -0.064 | [10] 0.137 | [11] 0.037 | [12] -0.005 | [13] 0.006 | [14] 0 | [15] -0.016 | [16] 0.011 | [17] -0.026 | [18] 0.046 | [19] 0.016 | [20] -0.069

DENND1B (UniProt Q6P3S1)
Chain of UniProt Q6P3S1 (Q6P3S1 whole entry, looked up): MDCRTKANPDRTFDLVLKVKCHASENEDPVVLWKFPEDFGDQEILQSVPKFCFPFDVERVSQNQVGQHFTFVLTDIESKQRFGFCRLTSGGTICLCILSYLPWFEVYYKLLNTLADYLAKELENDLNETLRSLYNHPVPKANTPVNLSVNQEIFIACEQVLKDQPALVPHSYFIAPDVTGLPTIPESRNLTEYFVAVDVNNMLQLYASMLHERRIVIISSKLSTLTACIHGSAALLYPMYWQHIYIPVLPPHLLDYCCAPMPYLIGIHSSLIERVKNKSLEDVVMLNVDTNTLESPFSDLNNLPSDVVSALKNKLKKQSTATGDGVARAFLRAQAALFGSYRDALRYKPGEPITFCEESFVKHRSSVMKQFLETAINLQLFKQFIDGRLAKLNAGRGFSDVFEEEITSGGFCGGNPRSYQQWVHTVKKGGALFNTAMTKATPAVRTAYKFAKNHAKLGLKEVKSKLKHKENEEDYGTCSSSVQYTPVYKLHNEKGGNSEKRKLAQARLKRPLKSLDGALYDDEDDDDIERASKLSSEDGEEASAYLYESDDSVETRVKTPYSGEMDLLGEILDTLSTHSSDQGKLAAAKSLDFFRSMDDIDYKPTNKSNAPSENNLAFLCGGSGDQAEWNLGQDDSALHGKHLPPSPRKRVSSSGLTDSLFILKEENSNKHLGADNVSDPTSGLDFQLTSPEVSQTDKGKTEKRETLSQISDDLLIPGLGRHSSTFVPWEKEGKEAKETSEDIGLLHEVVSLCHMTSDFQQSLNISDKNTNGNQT
inactive: [1] 0.1 | [2] 0.096 | [3] -0.019 | [4] 0.003 | [5] -0.08 | [6] -0.194 | [8] -0.072 | [9] 0.154 | [10] -0.03 | [11] 0.042 | [12] -0.073 | [13] 0.073 | [14] -0.05 | [15] -0.09 | [16] -0.16 | [17] 0.017 | [18] 0.211 | [19] 0.2 | [20] 0.209

DAZAP1 (UniProt Q96EP5)
Chain of UniProt Q96EP5 (Q96EP5 whole entry, looked up): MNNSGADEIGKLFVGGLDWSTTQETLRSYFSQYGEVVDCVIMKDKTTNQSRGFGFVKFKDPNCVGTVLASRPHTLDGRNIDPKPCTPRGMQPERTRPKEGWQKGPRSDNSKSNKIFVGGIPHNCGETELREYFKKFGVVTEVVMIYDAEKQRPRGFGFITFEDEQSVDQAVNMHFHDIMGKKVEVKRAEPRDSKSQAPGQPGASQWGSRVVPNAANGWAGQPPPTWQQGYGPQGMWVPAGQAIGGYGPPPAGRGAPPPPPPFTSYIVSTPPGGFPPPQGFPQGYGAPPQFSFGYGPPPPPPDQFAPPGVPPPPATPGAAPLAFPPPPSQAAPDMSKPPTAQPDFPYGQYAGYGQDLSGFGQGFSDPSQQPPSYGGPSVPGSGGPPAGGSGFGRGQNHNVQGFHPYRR
inactive: [1] 0.017 | [2] -0.043 | [3] 0.073 | [4] 0.035 | [5] 0.015 | [6] 0 | [7] 0.064 | [8] 0.003 | [9] 0.243 | [10] -0.04 | [11] -0.066 | [12] 0.04 | [13] 0.015 | [14] 0.044 | [15] -0.016 | [16] 0.118 | [17] -0.039 | [18] 0.005 | [19] 0.01 | [20] -0.008
